Experimental data taken from PubChem BioAssay AID1851 (National Center for Advancing Translational Sciences (NCATS), 2009).
About 2,600 (16%) of roughly 16,000 compounds were called active. Inconclusive results (about 20%) are left out. Calls come from the whole dose curve; as a rule, active = well fitted curve in the direction sought with a large enough effect; inconclusive = small, poorly fitted or top-dose-only effect, or effect the other way; inactive = no such curve, though single readings can be large or run the other way. These entries were drawn from the full list.

These compounds were tested against Cytochrome P450 2D6 (Homo sapiens) (UniProt P10635) (assay: Cytochrome panel assay with activity outcomes). Details: recombinant CYP, pro-luciferin dealkylation, luminescence, p450-cyp2d6; series mostly up to 57.1 µM.
Sequence of Cytochrome P450 2D6 (Homo sapiens) (P10635 whole entry, looked up): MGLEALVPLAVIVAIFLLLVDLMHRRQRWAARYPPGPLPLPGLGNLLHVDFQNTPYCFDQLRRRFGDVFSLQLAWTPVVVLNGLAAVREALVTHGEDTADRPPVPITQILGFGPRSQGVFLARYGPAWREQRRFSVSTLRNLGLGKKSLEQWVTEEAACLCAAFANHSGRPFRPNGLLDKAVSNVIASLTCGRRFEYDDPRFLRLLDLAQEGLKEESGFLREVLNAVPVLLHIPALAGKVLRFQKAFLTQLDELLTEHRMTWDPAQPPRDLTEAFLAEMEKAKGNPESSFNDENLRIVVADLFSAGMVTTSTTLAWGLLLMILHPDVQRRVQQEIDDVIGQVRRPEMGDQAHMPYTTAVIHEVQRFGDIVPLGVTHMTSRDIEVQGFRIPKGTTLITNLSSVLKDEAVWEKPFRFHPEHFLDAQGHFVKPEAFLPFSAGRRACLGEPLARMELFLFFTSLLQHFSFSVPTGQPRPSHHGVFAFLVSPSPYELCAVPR
% is set by controls: 0 for no effect and ±100 for the full control effect.

Row | SMILES | activity, negative = inhibition | AC50
1 | CCCNC(=O)OC[C@@H]1O[C@H](CCO/N=C\[C@@H](C)[C@H](OCc2ccccc2)C(C)C)C=C[C@@H]1Oc1ccc(OC)cc1 | -8.99% [at 11.4 µM] (inactive) | 
2 | Cc1ccccc1-c1nccc(NCc2cccnc2)n1 |  | 20000 nM (active)
3 | N[C@@H](Cc1cccc([N+](=O)[O-])c1)C(=O)O | 1.07% [at 11.4 µM] (inactive) | 
4 | NC(=O)OC[C@H](O)COc1ccc(Cl)cc1 |  | inactive
5 | CC(=O)N1CCN(c2nc(C)nc3sc4c(c23)CCC(C)C4)CC1 (stereo not drawn) |  | inactive
6 | COc1cccc(-c2cc(C(F)(F)F)nc(N3CCN(c4ccccc4)CC3)n2)c1 |  | inactive
7 | Cc1cccc(C(=O)NN(C)c2nc(-c3ccccc3)nnc2C(F)(F)F)c1 |  | inactive
8 | COc1ccc(/C=N/NC(=O)c2cc(-c3ccc(C)cc3C)nc3ccccc23)cc1COC(C)=O |  | inactive
9 | c1ccc(CCN2CCN=C2Cc2ccccc2)cc1 |  | 126 nM (active)
10 | CN1CCN(c2ncc3nc(-c4cccs4)c(=O)n(C[C@H]4CCCO4)c3n2)CC1 |  | inactive
11 | COC(=O)C/C=C\[C@@H](C)[C@@H](/C=N\O[C@@H](C)c1cn([C@H]2COC[C@H]2O)nn1)OC | 15.1% [at 11.4 µM] (inactive) | 
12 | CC(=O)OC[C@@H]1O[C@@H](O/N=C2/C[C@@H](O)[C@@H](O)[C@@H]3[C@@H]4C(=O)N([C@@H](C)c5ccccc5)C(=O)[C@H]4CC[C@@H]23)[C@H](OC(C)=O)[C@H](OC(C)=O)[C@@H]1OC(C)=O | -0.595% [at 11.4 µM] (inactive) | 
13 | Nc1nc(SCc2ccc([N+](=O)[O-])cc2)c2ncn([C@@H]3O[C@@H](CO)[C@@H](O)[C@H]3O)c2n1 |  | inactive
14 | COc1cccc(CNc2ccc(F)c(Cl)c2)c1O |  | inactive
15 | C/C=C\C1=C(CO)C(=O)C2O[C@]2(CC=C(C)C)C1=O (stereo partly drawn) | 0.497% [at 11.4 µM] (inactive) | 
16 | CC1CCCC(C)N1CC(O)COCC1COc2ccccc2O1 (stereo not drawn) |  | 1780 nM (active)
17 | Clc1ccc(CSCCc2ccncc2)cc1Cl |  | 316 nM (active)
18 | Cc1cc(NC(=O)c2c([N+](=O)[O-])c(C)nn2C)no1 |  | inactive
19 | CCCCC1(C)OC(=O)C(=Cc2ccc(N(C)C)cc2)C(=O)O1 (stereo not drawn) |  | inactive
20 | COc1ccc(C2C(C(=O)c3ccco3)=C(O)C(=O)N2Cc2cccnc2)cc1OC (stereo not drawn) |  | inactive
21 | CCN(CC)c1ccc2cc(C(C)=O)c(=O)oc2c1 |  | inactive
22 | CC(C)c1ccc2c(c1)C(c1ccc(N3CCOCC3)cc1)=NNC(c1cccs1)=N2 |  | 7080 nM (active)
23 | CN(C)Cc1ccccc1-c1nccc(NC2CC2)n1 |  | 631 nM (active)
24 | CC(=O)Nc1ccc(S(=O)(=O)N=S(C)C)cc1 |  | inactive
25 | CC(=O)NCCC(=O)Nc1sc2c(c1-c1nc3ccccc3[nH]1)CCCC2 |  | inactive

Row | SMILES | activity, negative = inhibition | AC50
26 | COc1cc([C@H]2c3cc4c(cc3[C@@H](O)[C@@H]3COC(=O)[C@H]23)OCO4)cc(OC)c1OC |  | inactive
27 | C/C(=N\NC(=O)c1ccc(Cl)cc1)c1ccc(Br)s1 |  | inactive
28 | COC(=O)CNC(=O)CCCCC(=O)NCC(=O)OC |  | inactive
29 | O=C(c1ccco1)N1CCC2(CC1)CN(c1ccc(-c3ccccc3)cc1)C2 |  | inactive
30 | N#C/C(=C\c1cn[nH]c1-c1ccccc1)C(=O)NC1CCCCCC1 |  | 28200 nM (active)
31 | Cn1ncc2c(Nc3cccc(Cl)c3)nc(Nc3cccc(Cl)c3)nc21 | 16.7% [at 11.4 µM] (inactive) | 
32 | N#CCCn1c(=O)cnc2cnc(N3CCNCC3)nc21 |  | inactive
33 | Cc1ccc(-c2cc(C(F)F)n3ncc(C(=O)Nc4c(C)nn(Cc5c(Cl)cccc5Cl)c4C)c3n2)cc1 |  | inactive
34 | N#Cc1ccc(C2=NC(C(F)(F)F)(C(F)(F)F)c3c(n(Cc4ccco4)c(=O)[nH]c3=O)N2)cc1 |  | inactive
35 | CC(=O)c1cccc(NC=C2C(=O)OC3(CCCCC3)OC2=O)c1 |  | inactive
36 | COC(=O)N1CCC2(CCCN(C(=O)Nc3ccc(OC)cc3)C2)CC1 |  | inactive
37 | CCOC(=O)[C@H](CCc1ccccc1)N[C@@H](C)C(=O)N1CCC[C@H]1C(=O)O |  | inactive
38 | O=C(Nc1cc(C(F)(F)F)ccc1N1CCCCC1)c1ccc(Br)o1 |  | inactive
39 | CCC[C@@H]1O[C@@H]2C[C@@H]3[C@H]4CCC5=CC(=O)C=C[C@@]5(C)[C@H]4[C@H](O)C[C@@]3(C)[C@@]2(C(=O)CO)O1 |  | inactive
40 | CC(=O)OC[C@@H]1O[C@@H](O/N=C2/C[C@@H](O)[C@@H](O)[C@@H]3[C@@H]4C(=O)N(C5CCCCC5)C(=O)[C@H]4CC[C@H]23)[C@H](OC(C)=O)[C@H](OC(C)=O)[C@@H]1OC(C)=O |  | 3980 nM (active)
41 | NC(=O)N1c2ccccc2C=Cc2ccccc21 | 1.87% [at 25.6 µM] (inactive) | 
42 | CO[C@]1(NC(=O)CSCC#N)C(=O)N2C(C(=O)O)=C(CSc3nnnn3C)CS[C@H]21 |  | inactive
43 | Cc1nc2cnc(Oc3cccc(Cl)c3)nc2n(CCc2ccccc2)c1=O |  | inactive
44 | CCOC(=O)n1ccn(C)c1=S |  | inactive
45 | O=C(Nc1ccnc(-c2cccnc2)n1)c1cccc(Cl)c1Cl |  | 2240 nM (active)
46 | COc1ccc(C(=O)NC(=S)NC(C)(C)C)cc1Br |  | inactive
47 | CCCN[C@@H](C)C(=O)Nc1ccccc1C |  | inactive
48 | C=C(C)COc1ccc(-c2n[nH]c(C)c2-c2ccc(OC)cc2)c(O)c1 |  | inactive
49 | CN(C)c1ccc(-c2cc(NCc3cccnc3)ncn2)cc1 |  | inactive
50 | CCOC(=O)c1c(NC(=O)/C=C/c2ccc3c(c2)OCO3)sc(C)c1CC |  | inactive

Row | SMILES | activity, negative = inhibition | AC50
51 | CCCCN1C2=NCCCN2c2ccccc21 |  | 5010 nM (active)
52 | CCOC(=O)n1c(=O)n(Cc2c(Cl)cccc2Cl)c2ccccc21 |  | inactive
53 | CN(C(=O)C(Cl)Cl)c1ccc(OC(=O)c2ccco2)cc1 |  | inactive
54 | CC(C)(C)NC[C@@H](O)COc1ccccc1C1CCCC1 |  | 2510 nM (active)
55 | Cc1ccc(C(=O)NC2CCCCC2)cc1 |  | inactive
56 | COc1ccc(/C=C2\N=C(SC)N(C)C2=O)cc1 |  | inactive
57 | CCNc1ncc2ncc(=O)n(Cc3ccc(F)cc3)c2n1 |  | inactive
58 | CCOC(=O)C1=C(C)NC(=O)N[C@@H]1c1coc2cc(C)cc(C)c2c1=O | 0.866% [at 11.4 µM] (inactive) | 
59 | C[C@@H]1O[C@H](O[C@@H]2[C@H](C)O[C@H](O[C@@H]3[C@H](C)O[C@H](O[C@H]4CC[C@]5(C)[C@@H](CC[C@@H]6[C@H]5C[C@@H](O)[C@]5(C)[C@@H](C7=CC(=O)OC7)CC[C@]65O)C4)C[C@@H]3O)C[C@@H]2O)C[C@H](O)[C@@H]1O | 4.5% [at 25.6 µM] (inactive) | 
60 | Cc1cc(SCC(=O)c2cccs2)nc2c(C)cccc12 |  | inactive
61 | Nc1c(OCC(=O)O)ccc2cc(S(=O)(=O)O)ccc12 | -4.66% [at 11.4 µM] (inactive) | 
62 | COC(=O)C(NC(=O)c1ccccc1)=C1C=C(C)OC(C)=C1 |  | inactive
63 | Cn1cc(-c2nc3cnc(Oc4cccc(Cl)c4)nc3n(CCC#N)c2=O)c2ccccc21 |  | inactive
64 | Cc1ccc(CONC(=O)/N=C/N(C)C)cc1 |  | inactive
65 | COCCn1c(=O)c(C)nc2cnc(Oc3ccc(OC)cc3)nc21 |  | inactive
66 | O=C1C2ON(c3ccccc3)C(c3ccncc3)C2C(=O)N1c1ccccc1 (stereo not drawn) |  | inactive
67 | COc1ccc(C(=O)NN)cc1COc1ccc(Br)cc1 |  | 12600 nM (active)
68 | O=C(CSCc1ccccc1)Nc1cccc(C(=O)Nc2ccccc2C(=O)O)c1 |  | inactive
69 | COc1ccc2[nH]cc(CCNc3ncncc3-c3cccc(NS(C)(=O)=O)c3)c2c1 |  | 3160 nM (active)
70 | COc1ccc(C(CNC(=O)c2cc(=O)[nH]c3ccccc23)N2CCCC2)cc1 (stereo not drawn) |  | 14100 nM (active)
71 | CC(C)NC[C@H](O)c1cc(O)cc(O)c1 |  | inactive
72 | Cc1cc(N)n2ncc(-c3ccc(Cl)cc3)c2n1 |  | inactive
73 | C[C@]12C=CC(=O)C=C1CC[C@@H]1[C@H]3C[C@@H](O)[C@](O)(C(=O)CO)[C@@]3(C)C[C@H](O)[C@]12F | 4.42% [at 25.6 µM] (inactive) | 
74 | CCCOc1ccc(C(=O)CCNc2ccc(C)c(Cl)c2)cc1 |  | inactive
75 | N=C1SCC(=O)N1c1nc(-c2ccccc2)cs1 |  | inactive

Row | SMILES | activity, negative = inhibition | AC50
76 | c1ccc(N2CCN(CCCOc3ccc4c(c3)OCO4)CC2)cc1 |  | 126 nM (active)
77 | Cc1ccc(-n2ncc(N(C)C)c(Cl)c2=O)cc1 |  | inactive
78 | Cc1ccccc1CNc1ncnc2c1ncn2[C@@H]1O[C@@H](CO)[C@H](O)[C@@H]1O |  | inactive
79 | Cc1ccc(-c2csc(NC(=S)NC(=O)/C=C/c3ccco3)n2)cc1 |  | inactive
80 | c1ccc(CSCCc2ccncc2)cc1 |  | 1260 nM (active)
81 | COc1cccc(N=Cc2c[nH][nH]c2=O)c1 |  | inactive
82 | Cc1c(NC(=O)C23CC4CC(CC(C)(C4)C2)C3)c(=O)n(-c2ccccc2)n1C |  | inactive
83 | CN(CCCNC(=O)c1cccn2c(=O)c3ccccc3nc12)Cc1ccccc1 |  | 2240 nM (active)
84 | COc1ccc(N=C2S/C(=C\c3ccc(C)s3)C(=O)N2CC(C)C)cc1 |  | inactive
85 | O=c1cc(N2CCN(c3ccccc3)CC2)[nH]c(=O)n1C1CCCCC1 |  | inactive
86 | O=C(/C=C/c1ccc2c(c1)OCO2)NCCSCc1cccc(Cl)c1 |  | 355 nM (active)
87 | Nc1nc(N)nc(CC(=O)O)n1 | -1.79% [at 11.4 µM] (inactive) | 
88 | O=C(NC(=S)Nc1nc(-c2ccc(Br)cc2)cs1)c1cccnc1 |  | inactive
89 | O=C(Nc1cccnc1)c1ccc2snnc2c1 |  | 15800 nM (active)
90 | O=S(=O)(N/N=C\c1cn(-c2ccccc2)nc1-c1ccccc1)c1ccccc1 |  | 112 nM (active)
91 | CC(C)c1ccccc1S(=O)c1ccccc1C(C)(C)O (stereo not drawn) | -12.8% [at 11.4 µM] (inactive) | 
92 | OCC1CCCN(Cc2ccc(-c3ccccc3)cc2)C1 (stereo not drawn) |  | 100 nM (active)
93 | CC(C)NC(=O)CSc1nnc(C2CC2)n1-c1ccccc1 |  | inactive
94 | O=[N+]([O-])c1ccc2c(c1)S(=O)c1ccccc1-2 (stereo not drawn) | -5.2% [at 11.4 µM] (inactive) | 
95 | CCCn1nc2cc(C(=O)NCCc3ccc(C)cc3)ccc2c1OCC |  | 3550 nM (active)
96 | Cc1nc2cnc(Oc3cccc(Cl)c3)nc2n(CCC#N)c1=O |  | inactive
97 | COc1ccccc1Nc1nc(-c2sc(NC(=O)c3ccccc3)nc2C)cs1 |  | inactive
98 | C[C@@H](CN1CCC(Cc2ccccc2)CC1)[C@H](O)c1ccc(O)cc1 |  | 1000 nM (active)
